The record followed here is PubChem BioAssay.

Active and inactive are the calls of the source.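 Rule for the calls: active = inhibition above the hit cutoff set in the earlier primary screen (cut at about 27% in these data); inactive = the rest.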

Sequence of Protein phosphatase methylesterase 1 (Homo sapiens) (Q9Y570 whole entry, looked up): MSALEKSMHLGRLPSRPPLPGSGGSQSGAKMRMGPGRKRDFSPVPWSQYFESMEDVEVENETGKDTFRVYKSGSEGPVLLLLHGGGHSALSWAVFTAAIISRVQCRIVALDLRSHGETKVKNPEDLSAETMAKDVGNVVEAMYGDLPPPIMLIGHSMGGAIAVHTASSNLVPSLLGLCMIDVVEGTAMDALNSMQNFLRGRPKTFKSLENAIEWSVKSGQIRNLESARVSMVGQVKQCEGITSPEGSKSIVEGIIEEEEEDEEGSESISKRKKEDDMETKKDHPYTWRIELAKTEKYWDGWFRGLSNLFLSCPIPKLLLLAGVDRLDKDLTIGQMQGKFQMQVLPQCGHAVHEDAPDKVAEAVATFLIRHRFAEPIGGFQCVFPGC

This assay addresses Protein phosphatase methylesterase 1 (Homo sapiens) (UniProt Q9Y570). Nature of the assay: human PME-1 methylesterase inhibition confirmation – biochemical, fluorescence polarization, FP-Rh probe, triplicate (AID 2171).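 Note: 0% = enzyme with DMSO and 100% = wells lacking PME-1.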 The following applies: recombinant PME-1, FP-Rh probe fluorescence polarization; at 5.9 µM; stronger effect = higher value. (Polarisation of emitted light reports the rotation of a fluorescent probe.)
As for `Cc1ccc(-n2c(O)c(/C=N/Nc3ccc(S(=O)(=O)N4CCOCC4)cc3[N+](=O)[O-])c3ccccc3c2=O)c(C)c1`, the inhibition is 37.9% (active).

Consider `O=C(N/N=C/c1c[nH]c2ccccc12)c1sc2ccccc2c1Cl`, for which the inhibition is 21.7% (inactive).

For `COc1ccc2ccccc2c1C(O)c1nccn1C` (stereo not given), the inhibition was 23.1% (inactive).

As for `CCN(CC)c1nc2c3c(nc4c(c3c1C#N)CC(=O)N4c1ccc(Cl)cc1)NC(C)=N2`, the inhibition is 9.8% (inactive).

For `Cc1ccc(NC(=O)COC(=O)c2cccc3c2C(=O)c2ccccc2C3=O)c(C)c1`, the inhibition was 91.2% (active).

Regarding `Cc1ccc(S(=O)(=O)/N=C2/C=C(Sc3ncn[nH]3)C(=O)c3ccccc32)c(C)c1`, the inhibition is 49.6% (active).

With `CCCC(=Nc1ccc(N)cc1)C1=C(O)C(C(=O)OC)C(C)(C)CC1=O` (stereo not given), the inhibition is 4.48% (inactive).

For the molecule `Nc1ccc2nc(-c3cccc(-c4nc5ccc(N)cc5[nH]4)c3)[nH]c2c1`, the inhibition is 94.1% (active).

Turning to `COC(=O)c1ccc(Cn2nnc3c(=O)[nH]c(C4CCN(S(=O)(=O)c5ccc(F)cc5)CC4)nc32)cc1`, the inhibition is 38% (active).

Take `Cc1cccc(OCCn2cc(/C=N/NC(=O)c3ccncc3)c3ccccc32)c1`: the inhibition was 2.22% (inactive).

Consider `O=C(O)c1ccccc1Nc1cccc(OCc2ccc3ccccc3n2)c1`, for which the inhibition is 20% (inactive).

On to `COc1cc(/C=N/NC(=O)c2cc3ccccc3[nH]2)ccc1O`, for which the inhibition was 16.1% (inactive).

On to `O=C(/C=C1\NC2(CCCC2)Cc2ccccc21)C(=O)N/N=C/c1ccc(O)c(O)c1`, for which the inhibition was -18.9% (inactive).

Consider `O=C1c2ccccc2-c2onc3ccc(NCc4ccco4)c1c23`, for which the inhibition is 84.5% (active).

Consider `O=S(=O)(Nc1nc2ccccc2nc1Nc1cccc(S(=O)(=O)N2CCCCC2)c1)c1ccccc1`, for which the inhibition is 34.9% (active).

As to `Cc1ccc(NS(=O)(=O)c2ccc3c(c2)C(=O)c2ccccc2C3=O)c(C)c1`, the inhibition is 24.5% (inactive).

On to `COc1ccc2c(c1)cc(C(=O)N/N=C/c1c(O)c(C(=O)O)cc3ccccc13)n2C`, for which the inhibition is 30% (active).

Regarding `CCCCn1c(NC(=O)c2ccccc2Cl)c(C#N)c2nc3ccccc3nc21`, the inhibition is 19.9% (inactive).

Regarding `O=C(COc1ccccc1C(=O)N/N=C\c1ccc(O)c(O)c1)N/N=C/c1ccc(O)c(O)c1`, the inhibition was -40.9% (inactive).

Regarding `CCN(CC)c1ccc(-c2nn3c(-c4ccccc4OC)nnc3s2)cc1`, the inhibition is 22.1% (inactive).

On to `O=C(NCCC1=CCCCC1)C1CCN(S(=O)(=O)c2cccs2)CC1`, for which the inhibition was 25.6% (inactive).

`CCOC(=O)c1c(C)[nH]c(C2=NNC(=Nc3ccc(OCC)cc3)SC2)c1C`: the inhibition was 18.9% (inactive).

As for `COc1ccc(O)c(-c2cc(-c3cccc(Br)c3)n[nH]2)c1`, the inhibition was 23.7% (inactive).

Take `CCn1c(C)c(/C=N/Nc2nc3ccccc3s2)c2ccccc21`: the inhibition is 16.8% (inactive).

Regarding `COc1cccc(Oc2ccc(S(=O)(=O)N3CCCC3)cc2[N+](=O)[O-])c1`, the inhibition is 21.4% (inactive).

On to `Oc1cccc(Nc2nc(O)c(/C=C3\C=Nc4ccccc43)s2)c1`, for which the inhibition was -7.79% (inactive).

Consider `COc1ccc(-c2oc(NC(=O)CCl)c(C#N)c2-c2ccc(OC)cc2)cc1`, for which the inhibition is 22.7% (inactive).

As to `COc1cc(OC)cc(-c2nnc(Nc3nc4c(F)cccc4s3)o2)c1`, the inhibition is 56.2% (active).

For the molecule `COc1ccc(-c2cc(-c3ccc(C)cc3)n[nH]2)c(O)c1`, the inhibition was 37.7% (active).

As to `Cc1cccc(C)c1NS(=O)(=O)c1ccc(NC(=O)c2ccc(Cl)c([N+](=O)[O-])c2)cc1`, the inhibition was -96.3% (inactive).

Regarding `Cc1ccccc1OCC(=O)NC(=S)Nc1cccc2cc(O)ccc12`, the inhibition was 20.7% (inactive).

In the case of `CC(=O)Oc1c(I)cc(I)cc1C(=O)Nc1ccc(Cl)cc1`, the inhibition is 66.8% (active).

With `O=C(CCCSc1ccccc1)Nc1nc(-c2ccco2)c(-c2ccco2)s1`, the inhibition was 6.79% (inactive).

Turning to `Oc1ccc(N=Cc2ccc(OCc3ccccc3)cc2)cc1`, the inhibition was 6.36% (inactive).

Take `Cc1ccc(NS(=O)(=O)c2cccc(C(=O)N3CCN(c4ncccn4)CC3)c2)cc1`: the inhibition is 9.07% (inactive).

As for `COc1cccc(-c2nc(NC3CCCC3)c3ccccc3n2)c1O`, the inhibition was 13.3% (inactive).

In the case of `O=C(N/N=C/c1ccc(O)cc1)c1cccc(N/N=C/c2ccc(O)cc2)c1`, the inhibition is 18.8% (inactive).

For `Cc1[nH]c(N=Nc2ccccc2)nc1N=Nc1ccccc1`, the inhibition is 55.2% (active).

Regarding `CCc1ccc(OC)c(S(=O)(=O)Nc2ccc(Cc3ccncc3)cc2)c1`, the inhibition was 31.8% (active).

With `Cc1cccnc1Nc1nc(-c2ccc(O)c(O)c2)cs1`, the inhibition was 14.8% (inactive).

For orientation: inhibition means the change of the read-out against control, counted positive when it falls.
